An excerpt weighted towards active compounds, which were near 18% of everything screened.
CtBP-E1A blk: blocks the CtBP interaction with E1A. AlphaScreen GST-E1A/His-CtBP binding, 1536-well; stronger effect = lower value. activity change, % (concentration not given with the values). 340,000 compounds, 0.49% hits. AID 651724; in the data active = activity change below about -65%; inconclusive = mostly about -30% to -63%
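In 5 uL wells, 23 nL compound meets equimolar GST-E1A and His-CtBP (5X stock 125 nM each) for 2 h, 37 °C. Beads (5X, 50 ug/mL) then 1 h, 37 °C, dark.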
IL-1B inflam inh: inflammasome signaling inhibition, IL-1 beta readout | THP-1 LPS/ATP IL-1B secretion, AlphaLISA, 16 h; stronger effect = lower value | activity change, % at 57.5 µM | 360,000 compounds, 4.7% hits | AID 743279; in the data active = activity change below about -50%; inconclusive = mostly about -30% to -49%
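THP-1 cells pretreated 1 hr with compounds (up to 57.5 uM final), then stimulated with LPS (250 ng/mL final) plus ATP (1.25 mM final); secreted IL-1B measured by AlphaLISA after 16 hr, decreased signal indicating inhibition.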
Six1-Eya2 inh: inhibitors of human Six1/Eya2 interaction | Q15475+O00167 | AlphaScreen GST-Six1/His-Eya2 binding, biochemical; stronger effect = lower value | activity change, % (no concentration beside the values) | 360,000 compounds, 0.56% hits; in the data active = activity change below about -65%; inconclusive = mostly about -30% to -63%
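Six1/Eya2 binding was read as AlphaScreen signal after compounds were pinned into GST-Six1 plus His-tagged Eya2 (5X stock 250/500 nM) in pH 8.0 Tris/NaCl/TCEP buffer, beads added, then incubated 1 h, 37 C, dark.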
TDP1 cell CPT: DT40-hTDP1 cell growth loss with CPT | chicken DT40 Tdp1-/-;hTDP1 cells + 20 nM CPT, ATP luminescence, 48 h | Potency, µM (titrated, usually from 46.2 µM), actives largely listed as inhibitors | 420,000 compounds, 12% hits | AID 686979; also: nearly all actives have a fitted effect of over 55% in size
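Cell growth measured by CellTiter-Glo luminescence after a minimum 48 h, 37 C compound exposure with 20 nM CPT in Tdp1-knockout DT40 cells stably expressing hTDP1, seeded 400/well; qHTS titration format.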
TDP1 block: inhibitors of human tyrosyl-DNA phosphodiesterase TDP1; Q9NUW8; recombinant TDP1, AlphaScreen DNA substrate cleavage; Potency, µM (series often up to 130 µM), most hits filed as inhibitors; 350,000 compounds, 0.28% hits; also: nearly all actives have a fitted effect of over 40% in size
Target sequence (Q9NUW8 whole entry, looked up): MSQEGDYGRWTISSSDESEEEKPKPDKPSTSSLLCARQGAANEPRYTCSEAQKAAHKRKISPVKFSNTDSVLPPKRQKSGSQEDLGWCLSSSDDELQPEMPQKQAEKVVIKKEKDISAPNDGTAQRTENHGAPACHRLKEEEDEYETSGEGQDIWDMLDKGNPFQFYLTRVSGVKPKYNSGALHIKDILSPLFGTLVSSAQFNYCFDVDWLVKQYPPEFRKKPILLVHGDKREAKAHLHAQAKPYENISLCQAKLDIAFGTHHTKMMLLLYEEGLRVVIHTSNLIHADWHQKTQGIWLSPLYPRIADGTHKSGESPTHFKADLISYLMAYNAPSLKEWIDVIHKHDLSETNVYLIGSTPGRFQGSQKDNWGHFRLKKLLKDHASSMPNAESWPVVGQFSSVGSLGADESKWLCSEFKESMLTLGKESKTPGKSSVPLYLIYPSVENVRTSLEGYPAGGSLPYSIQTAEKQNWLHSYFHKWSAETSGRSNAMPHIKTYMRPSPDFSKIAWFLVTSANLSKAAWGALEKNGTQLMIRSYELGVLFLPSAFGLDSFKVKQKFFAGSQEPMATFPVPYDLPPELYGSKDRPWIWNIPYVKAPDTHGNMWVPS
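Recombinant human Tdp1 (E. coli-expressed, 1 nM final) preincubated with compounds 15 min at room temperature, then 5'-biotin/3'-phosphotyrosine-FITC DNA substrate (15 nM final) added for 5 min. AlphaScreen beads (10 ug/ml final) added 10 min; cleavage lowers signal.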
DT40 TDP1 no CPT: qHTS for Inhibitors of human tyrosyl-DNA phosphodiesterase 1 (TDP1): qHTS in cells in absence of CPT. 420,000 compounds, 15% hits. AID 686978, 2013. Potency, µM (doses to about 46.2 µM), hits mostly inhibitors. DT40 Tdp1-/- hTDP1 cells, no CPT, ATP luminescence, 48 h; also: nearly all actives have a fitted effect of over 55% in size
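Luminescent ATP content (CellTiter-Glo) served as the growth readout. Knockout chicken DT40 cells expressing human TDP1 were exposed to compounds without camptothecin for a minimum 48 hr at 37 °C.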
Hits are given with their value; i = inactive; ? = inconclusive; nt = not tested or not shown. Unless noted, calls follow the shape of the dose curve; as a rule, active = well fitted curve in the direction sought with a large enough effect; inconclusive = small, poorly fitted or top-dose-only effect, or another doubt; inactive = no such curve, though single readings can be large; an effect the other way counts as inactive or inconclusive.

SMILES	CtBP-E1A blk	IL-1B inflam inh	Six1-Eya2 inh	TDP1 cell CPT	TDP1 block	DT40 TDP1 no CPT
COc1ccc(NC(=O)c2ccco2)cc1NC(=O)c1ccc(OC(C)C)cc1	nt	nt	nt	?	i	20.6µM
CCOc1ccccc1NC(=O)C1CCN(C(=O)Cc2ccccc2)CC1	i	i	i	i	i	i
COc1ccc(N2COC3c4cccc5cccc(c45)C32)cc1 (configuration not stated)	i	i	?	5.8µM	i	8.2µM
Cc1cc(C)n(C(=O)c2ccncc2)n1	nt	nt	nt	nt	i	nt
COc1ccccc1CN(Cc1nc2ccccc2c(=O)[nH]1)S(=O)(=O)c1ccc2ccccc2c1	i	i	i	3.7µM	i	5.6µM
COc1cc2c(cc1OC)C(C)N(C(=O)Nc1ccccc1)CC2 (configuration not stated)	i	i	i	3.7µM	nt	4.1µM
COc1ccc(NC(=O)c2ccc(OC)c(S(=O)(=O)N3CCCCC3C)c2)cn1 (configuration not stated)	?	i	?	?	i	i
COc1ccc(-c2noc(CCCC(=O)N3CCOCC3)n2)cc1	i	i	i	?	i	?
CCc1ccc(N(CC)C(=O)c2cn(C)c(=O)c3cc(OC)c(OC)cc23)cc1	nt	nt	nt	?	i	?
COc1ccc(S(=O)(=O)NCCc2sc3nc(-c4ccc(C)cc4)nn3c2C)cc1C	nt	nt	nt	?	i	?
O=C(NC(C(=O)c1ccccc1)N1CCCCCC1)c1ccco1 (configuration not stated)	i	i	i	23µM	i	21µM
Cc1cc(N2CCCCC2)nc2ccc(NC(=O)CCC(=O)N3CCN(c4ccccc4)CC3)cc12	nt	nt	nt	?	i	21µM
OCC1(CCOc2ccccc2)CCN(Cc2cc(Cl)ccc2O)CC1	i	?	i	?	nt	i
COc1ccc(C(=O)Nc2nc(CC(=O)NCc3ccc(F)cc3)cs2)cc1	i	i	i	?	i	?
CCN1CCN(C(c2ccccc2OC)c2nnnn2C2CCCCC2)CC1 (configuration not stated)	i	i	i	i	i	i
Clc1ccc(N2CCN(c3ncnc4c3oc3ccccc34)CC2)cc1	i	i	i	21µM	i	14µM
Cc1cc(C)nc(SCC(=O)N/N=C/c2cccc([N+](=O)[O-])c2)n1	i	i	i	18.4µM	i	23.1µM
COc1ccc(NC(=O)c2oc3ccccc3c2NC(=O)c2ccco2)cc1	i	nt	i	?	i	18.4µM
Nc1nnc(SCC(=O)Nc2cccc(Cl)c2)s1	i	i	i	i	i	i
COc1ccc(NC(=O)COc2ccc(N(C)S(=O)(=O)c3ccc(Cl)cc3)cc2)cc1OC	i	i	i	7.3µM	i	4.6µM
COC(=O)c1ccc(N/N=C/c2cc([N+](=O)[O-])cc(OC)c2O)cc1	i	i	i	i	i	i
CCc1ccc(C(=O)COC(=O)CNC(=O)c2cccs2)cc1	i	i	i	i	i	i
COc1ccc(-c2ccc(C(=O)NCC3CC3)c3occc23)c(C)c1	i	?	i	21µM	nt	?
CCn1c(CN2CCCCC2)nc2cc(NC(=O)c3cccc([N+](=O)[O-])c3)ccc21	nt	nt	nt	18µM	i	23µM
O=C(O)[C@H]1CCCN1S(=O)(=O)c1cccc2cccnc12	i	i	i	i	nt	i
CC(=O)c1ccccc1NC(=O)COC(=O)CCC1CCCC1	i	i	i	i	79µM	i
CC(C)CNc1ncnc2c1ncn2[C@H]1CN(Cc2cccc3ccccc23)C[C@@H](CO)O1	i	i	i	18.4µM	nt	?

Compound activity as filed in PubChem.
